Assay outcomes as filed in PubChem.
This is a sample that favours compounds with a hit; in the whole collection about 1.8% have one here.
iPSC survival up: hiPSC single-cell survival enhancement; ATPlite luminescence; 100% = ROCK inhibitor wells, 0% = DMSO; survival enhancement, % at 20 µM; hit rate 0.044% among 360,000; in the data active = survival enhancement above about 18%;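 also: cells exposed to compounds for 16 hours before the ATP read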
INS-1E GSIS act: primary screen for activators of insulin secretion dependent on glucose, INS-1E cells, GLuc reporter luminescence. INS-1E GLuc reporter insulin secretion, 2-3 h. activation, % at 16.6 µM. hit rate 0.61% among 370,000;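 active = lowest replicate activation of at least 40%, so every replicate reaches that level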;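 also: 0% = median of neutral control wells and 100% = median of IBMX positive control wells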
NRP1-CendR mod: modulators of CendR peptide binding to human neuropilin-1. AID 602438. inhibition, % at 25 µM. hit rate 0.85% among 360,000. FAM-RPARPAR peptide binding to NRP-1, fluorescence polarization;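 active = inhibition or corrected inhibition above about 18%, plus a signal ratio from 0.5 to 1.5, limit read from the data, passing the limit was not always enough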
Target sequence (O14786 whole entry, looked up): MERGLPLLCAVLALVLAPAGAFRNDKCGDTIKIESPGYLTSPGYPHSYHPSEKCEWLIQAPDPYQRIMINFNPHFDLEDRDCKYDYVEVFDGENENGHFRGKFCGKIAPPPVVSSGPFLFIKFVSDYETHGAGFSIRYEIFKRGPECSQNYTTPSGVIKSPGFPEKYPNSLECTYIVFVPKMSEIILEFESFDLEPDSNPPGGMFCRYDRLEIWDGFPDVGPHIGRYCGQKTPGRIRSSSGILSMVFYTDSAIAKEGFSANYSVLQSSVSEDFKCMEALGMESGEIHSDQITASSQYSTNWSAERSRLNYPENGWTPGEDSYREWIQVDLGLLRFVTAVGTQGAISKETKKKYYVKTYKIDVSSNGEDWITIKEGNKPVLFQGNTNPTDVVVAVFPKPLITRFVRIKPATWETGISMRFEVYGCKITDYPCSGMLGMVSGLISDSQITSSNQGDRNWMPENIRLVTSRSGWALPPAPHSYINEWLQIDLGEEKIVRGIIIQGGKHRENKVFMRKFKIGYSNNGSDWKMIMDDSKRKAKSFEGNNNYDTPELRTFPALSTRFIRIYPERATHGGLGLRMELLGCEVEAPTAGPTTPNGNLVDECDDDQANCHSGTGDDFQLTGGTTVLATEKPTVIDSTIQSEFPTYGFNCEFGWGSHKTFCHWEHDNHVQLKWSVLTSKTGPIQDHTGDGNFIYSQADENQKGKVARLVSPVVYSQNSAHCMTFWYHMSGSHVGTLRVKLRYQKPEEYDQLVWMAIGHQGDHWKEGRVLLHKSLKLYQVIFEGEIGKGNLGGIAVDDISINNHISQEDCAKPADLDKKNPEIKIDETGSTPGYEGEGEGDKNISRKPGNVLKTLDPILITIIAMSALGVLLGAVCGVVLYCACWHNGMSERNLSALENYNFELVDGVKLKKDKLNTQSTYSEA
ARNT TACC3 PPI: ARNT/TACC3 interaction disruption; Q9Y6A5; AlphaScreen His-ARNT PAS-B/GST-TACC3 binding, luminescence; TACC3 fragment carries E629A point mutation; hit rate 0.66% among 390,000; inhibition, % at 9.99 µM;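 active = mean inhibition of replicates at least 50% and at least half of replicates each reaching 50%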;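 also: 0% = complete ARNT plus TACC3 wells and 100% = ARNT alone without TACC3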
ABCB6 inh MLPCN: human ABCB6 transporter inhibition. hit rate 0.19% among 360,000. Q9NP58. AID 602162. fluorescence ratio to DMSO, % at 10 µM. K562-ABCB6 porphyrin accumulation, flow cytometry, 1 h; active compounds read low;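 active = fluorescence ratio to DMSO below 75%, the collection mean minus 3 SD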;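 also: signal is porphyrin accumulated inside mitochondria; 100% equals median channel fluorescence of DMSO control wells; lower ratio means ABCB6 inhibition with less porphyrin fluorescence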
ABCB6 inh CP1: human ABCB6 transporter inhibition; K562-ABCB6 porphyrin accumulation, flow cytometry, 1 h; active compounds read low; 700 tested, under 10 active; ratio response (% of DMSO), % at 10 µM; shares compounds with ABCB6 inh MLPCN;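 active = repeat-averaged ratio response below 75% of DMSO, the collection mean minus 3 SD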;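 also: median porphyrin fluorescence at 575 nm with 488 nm excitation from mitochondria; lower ratio means less porphyrin signal so ABCB6 inhibition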
The depositor's hits bear a star; / = not tested or not shown.

SMILES	iPSC survival up	INS-1E GSIS act	NRP1-CendR mod	ARNT TACC3 PPI	ABCB6 inh MLPCN	ABCB6 inh CP1
Cc1nn(Cc2c(F)c(F)c(F)c(F)c2F)c(C)c1NC(=O)c1c(-c2ccccc2)nn(-c2ccccc2)c1C	-3	-23	0	1	38*	98
CCCCCCC(=O)N1CCC(c2nc3c(nnn3Cc3ccccc3Cl)c(=O)[nH]2)CC1	0	-11	-2	2	93	101
NC(=S)N/N=C/c1cccc(O)c1O	0	1	0	/	105	/
CC1(C)OC(=O)C2=C(C[C@@H](C3CCCCC3)O[C@@H]2c2ccc(F)cc2)O1	1	-26	-20	/	101	/
Cc1ccc(-c2csc3ncnc(N4CCN(S(=O)(=O)c5cccs5)CC4)c23)cc1	0	/	-11	0	74*	97
O=C(Nc1cc(F)ccc1F)N1CCCCN2[C@H](CO)[C@H](c3ccc(C4=CCCCC4)cc3)[C@H]2C1	/	-3	/	/	/	/
CCOC(=O)Cc1nnc(NC(=O)C(CC)Sc2nnc3c4ccccc4n(C)c3n2)s1 (stereo not given)	3	/	4	7	74*	100
O=C(NCc1n[nH]c(=S)n1-c1cccc(Cl)c1)c1ccc(S(=O)(=O)N2CCCC2)cc1	2	/	8	-8	33*	104
CCOC(=O)c1cc2c(N)c(C(=O)c3cc(C#N)c(SC)nc3C)sc2nc1C	1	/	-1	-4	72*	104
CC(OC(=O)c1ccc(=O)n(Cc2ccccc2)n1)C(=O)Nc1cccc(Cl)c1 (stereo not given)	0	-28	17*	-2	68*	101
O=C(NCc1cccc(C(F)(F)F)c1)C1CC(c2ccccc2F)=NO1 (stereo not given)	0	-18	19	-5	99	/
Cc1cc(C)cc(CC(=O)N2CCC2(C)C(=O)NS(=O)(=O)c2ccc(Br)cc2)c1 (stereo not given)	-2	4	-6	/	96	100
CCOc1ccc(OCc2ccc(C(=O)N3CCCC3)o2)cc1	1	1	-3	-5	99	/
CN(C)c1ccc(-c2ccnc3c2CC(C)(C(=O)Nc2ccc(F)c(Cl)c2)O3)cc1 (stereo not given)	8	/	-3	/	96	101
Cc1ccccc1SCC(=O)N/N=C/c1ccc(F)cc1	0	4	-2	1	98	/
CCC(=O)Nc1ccc2c(c1)OC[C@@H](C)N(C(=O)NC1CCCCC1)C[C@@H](C)[C@H](OC)CN(C)C2=O	/	-2	/	-4	/	/
CCOC(=O)C1CCN(C(=O)CCc2nnc3ccc(N4CCN(C)CC4)nn23)CC1	0	5	2	-57	98	101
C/C=C/c1ccc([C@@H]2[C@H](CO)N3C(=O)CN(C(=O)Nc4ccccc4F)C[C@@H]23)cc1	/	-2	/	/	/	/
C[C@H](CO)N1C[C@H](C)[C@H](CN(C)CC2CCCC2)Oc2ncc(-c3cccc(F)c3)cc2C1=O	/	23	/	/	/	/
COc1cccc(CN(CC(=O)NCC2CCCO2)C(=O)CCC(=O)Nc2cc(C)on2)c1 (stereo not given)	-1	/	-8	-16	73*	102
CCOC(=O)C1(C(=O)OCC)CCN(S(=O)(=O)c2ccccc2)CC1	-2	-4	10	/	101	99
COCC(=O)Nc1ccc2c(c1)OC[C@@H](C)N(CC1CCCCC1)C[C@@H](C)[C@H](OC)CN(C)C2=O	/	11	/	/	/	/
COc1cccc(CNCCO)c1OCc1ccc(Cl)cc1	0	7	-5	-8	74*	97
CC(C)(C)c1ccc(CC(=O)N2CCC2(C)C(=O)NS(=O)(=O)c2cccc(C#N)c2)cc1 (stereo not given)	0	/	-1	/	61*	102
CC(C)NC(=O)N(C)C[C@@H]1Oc2ccc(NC(=O)Nc3ccc4c(c3)OCO4)cc2C(=O)N([C@@H](C)CO)C[C@@H]1C	/	20	/	-6	/	/
SMILES	iPSC survival up	INS-1E GSIS act	NRP1-CendR mod	ARNT TACC3 PPI	ABCB6 inh MLPCN	ABCB6 inh CP1
CCOC(=O)c1ccc(S(=O)(=O)N2CC(=O)Nc3ccccc32)cc1	0	6	-9	/	68*	106
COCCCNC(=O)c1ccc2c(c1)CCN2S(C)(=O)=O	-4	1	-8	-17	69*	98
O=C(Cc1cccs1)N1CCC(c2nc3c(nnn3Cc3ccccc3Cl)c(=O)[nH]2)CC1	0	-1	0	/	64*	100
CC1CCN(c2ccc3nnc(CCC(=O)NC(C)C)n3n2)CC1	0	-14	-5	-16	97	91
CCOc1ccc(OCc2ccc(C(=O)N3N=C(C(F)F)CC3(O)C(F)F)o2)cc1 (stereo not given)	-2	-17	-11	-5	66*	98
CCC(=O)N1[C@@H]2Cn3c(ccc(-c4cccnc4)c3=O)[C@H]1[C@@H](C(=O)N1CCc3ccccc3C1)[C@@H]2CO	/	10	/	-2	/	/
COc1ccc(N(CC(=O)Nc2c(C)n(C)n(-c3ccccc3)c2=O)S(=O)(=O)c2ccc(F)cc2)cc1	-2	-10	10	-6	93	/
CCc1ccc(NC(=S)NC2CC3CCC(C2)N3Cc2ccco2)cc1 (stereo not given)	-1	11	-8	8	95	/
O=C(N/N=C/c1cc(Br)ccc1O)Nc1ccccc1	-1	-27	-3	-9	98	/
CCCN=Cc1sc2ccc(OCC)cc2c1O	-3	/	-9	2	74*	104
C[C@@H]1COCc2cn(nn2)CC[C@H](Cc2ccccc2)C(=O)N1	/	16	/	/	/	/
Cc1ccc(CN(C(=O)c2csnn2)C(C(=O)NC2CCCC2)c2ccco2)cc1 (stereo not given)	0	-5	-17	3	73*	99
CC(=O)Nc1cccc(-c2ccnc3c2CC(C)(C(=O)Nc2ccc4c(c2)OCO4)O3)c1 (stereo not given)	-2	-14	-9	/	105	102
CC1(C(=O)NS(=O)(=O)c2ccc(F)cc2F)CCN1C(=O)Cc1cccc2ccccc12 (stereo not given)	0	-1	-8	/	97	100
CN(C)C(=O)c1cccc(-c2ccccc2[C@@H]2[C@@H](CO)N(C(=O)C3CCCC3)[C@H]2C#N)c1	/	0	/	/	/	/
CCCC(=O)N1CC2(CCN(C(=O)NC(C)C)CC2)c2c(n(C)c3cc(OC)ccc23)[C@H]1CO	/	15	/	/	/	/
COc1cc(NC(=O)c2sc3ncn(CC(=O)N4CCCCC4C)c(=O)c3c2C)cc(OC)c1OC (stereo not given)	3	-7	-4	/	97	101
O=C(C[C@H]1C=C[C@@H](NC(=O)Nc2ccc(C(F)(F)F)cc2)[C@H](CO)O1)NCc1ccccn1	/	20	/	-4	/	/
COc1ccc2c3c([nH]c2c1)[C@H](CO)N(C(=O)c1cccc(F)c1)CC31CN(C(=O)c2cccc(F)c2)C1	/	-21	/	/	/	/
CCCCn1cnc2c(cnn2-c2ccc(Cl)cc2)c1=O	-3	/	-9	-1	62*	97
